Assays:
Details in all cases: concentration: 1 μM, replicates: in singlicate; n = 1
[1] = tested on: EPHA2
[2] = tested on: EPHA3
[3] = tested on: EPHA4
[4] = tested on: EPHA5
[5] = tested on: EPHA6
[6] = tested on: EPHA7
[7] = tested on: EPHA8
[8] = tested on: EPHB1
[9] = tested on: EPHB2
[10] = tested on: EPHB3
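Further: KINOMEscan kinase panel screen.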

Structure (SMILES) | %Inh [1] [%] | %Inh [2] [%] | %Inh [3] [%] | %Inh [4] [%] | %Inh [5] [%] | %Inh [6] [%] | %Inh [7] [%] | %Inh [8] [%] | %Inh [9] [%] | %Inh [10] [%]
COC(=O)C(NC(=O)NC1CCN(c2ccnc(Nc3ccc(F)cc3)n2)C1)c1ccccc1 (stereo not shown) [GSK1379712] | 0 | 0 | 3 | 0 | 2 | 0 | 10 | 10 | 11 | 1
COc1nccc(-c2c(-c3ccc(F)cc3)ncn2CCCN2CCOCC2)n1 [SB-282852] | 0 | 10 | 0 | 0 | 0 | 0 | 0 | 0 | 0 | 0
COc1ccc(Nc2nccc(NCCNC(=O)Nc3cc(C)ccc3C)n2)cc1 [GSK1379899] | 0 | 0 | 17 | 0 | 14 | 3 | 6 | 16 | 0 | 17
NS(=O)(=O)c1cccc(N/C=C2\C(=O)Nc3ccc(S(=O)(=O)Cc4c(Cl)cccc4Cl)cc32)c1 [GSK398099] | 0 | 12 | 12 | 0 | 3 | 8 | 31 | 17 | 14 | 6
